# sEH inhibitor = blocks human soluble epoxide hydrolase activity; recombinant human sEH enzymatic activity assay; inhibition, % at 2 µM; 91,000 tested, 0.34% active; AID 707; in the data active = inhibition above about 80%
# sEH act = increases human soluble epoxide hydrolase activity | 91,000 tested, 0.04% active | activation, % at 2 µM | P34913 | purified human sEH enzymatic activity, activator screen; in the data active = activation above about 37%
# CYP2C19 inhib = inhibitors of human CYP2C19; CYP2C19 Supersomes, luciferin-H EGE luminescence, 30 min; inhibition, % at 5 µM; 96,000 tested, 21% active;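 active = CYP2C19 inhibition above a set limit at 5 µM in the primary screen, cut at about 50% in these data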;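 also: plate controls were negative control wells for no effect and 2.5 mM tranylcypromine positive control for full effect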
# Target sequence (P33261 whole entry, looked up): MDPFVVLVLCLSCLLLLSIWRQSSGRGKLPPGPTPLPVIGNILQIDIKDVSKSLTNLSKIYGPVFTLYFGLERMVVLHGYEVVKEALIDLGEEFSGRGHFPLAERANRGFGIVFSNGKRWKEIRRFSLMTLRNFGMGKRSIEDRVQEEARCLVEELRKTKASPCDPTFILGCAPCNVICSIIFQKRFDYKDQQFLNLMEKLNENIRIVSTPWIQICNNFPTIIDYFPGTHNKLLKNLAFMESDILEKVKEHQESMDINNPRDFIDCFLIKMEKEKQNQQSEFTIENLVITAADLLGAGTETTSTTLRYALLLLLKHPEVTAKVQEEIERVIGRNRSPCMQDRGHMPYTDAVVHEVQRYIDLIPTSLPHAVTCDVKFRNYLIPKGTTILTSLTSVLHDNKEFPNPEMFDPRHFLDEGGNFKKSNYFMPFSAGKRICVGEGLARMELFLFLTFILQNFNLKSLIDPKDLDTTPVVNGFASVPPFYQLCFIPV
# CYP2C19 activ = activators of human cytochrome P450 2C19; AID 1025; recombinant CYP2C19, luciferin-H EGE luminescence; active compounds read high; 0 = fully inhibited enzyme, 1 = untreated enzyme; 96,000 tested, under 10 active; activation factor at 5 µM; P33261;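 active = activation factor of at least 2 at 5 µM in the primary screen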;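 also: 0 = wells with 2.5 mM tranylcypromine and 1 = vehicle-only wells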
# CYP2C9 act = activators of human CYP2C9 | P11712 | recombinant CYP2C9, luciferin-H conversion, luminescence; active compounds read high; factor 1 = untreated enzyme, 0 = blocked | activation factor at 5 µM | 96,000 tested, 1.4% active;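 active = activation factor of 2 or more for CYP2C9 at a 5 µM dose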;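 also: 0 = sulfaphenazole-blocked wells and 1 = vehicle-only wells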
# CYP2C9 inh = human CYP2C9 inhibition. P11712. CYP2C9 Supersomes, luciferin-H conversion, luminescence. inhibition, % at 5 µM. 96,000 tested, 20% active. AID 777;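 active = blocking of liver enzyme CYP2C9 beyond about 50% at 5 µM, limit read from the data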
# Starred values were filed as active, the others as inactive; . = no result shown. A selection: hits, their analogues and other compounds. The true share with any hit is near 27%.
SMILES,sEH inhibitor,sEH act,CYP2C19 inhib,CYP2C19 activ,CYP2C9 act,CYP2C9 inh
CC1(C)CC(=O)C2=C(C1)Nc1cc3c(cc1C2c1ccc2c(c1)OCO2)OCO3 (configuration not stated),.,.,48,0.5,0.2,76*
Cc1ccc(-n2nc3c(c2NC(=O)c2ccc(S(=O)(=O)N4CCOCC4)cc2)CSC3)c(C)c1,-2,2,13,0.9,0.3,67*
O=C(CNC(=O)Cc1ccccc1)NCC(=O)OCC(=O)c1cccc2ccccc12,-7,9,22,0.8,3.6*,-257
CCOC(=O)Cn1c(N2CCOCC2)nc2c1c(=O)[nH]c(=O)n2C,7,-5,4,1,1.1,-7
CCOC(=O)C1=C(C)NC2=C(C(=O)CC(c3cccs3)C2)C1c1cccs1 (configuration not stated),4,2,.,.,.,.
COC(=O)c1c(NC(=O)Cc2cccs2)sc(C)c1C,.,.,62*,0.4,0.6,36
Cc1cc(C)c2c(=O)[nH]c(SCC(=O)NCCc3ccccc3)nc2n1,6,0,.,.,.,.
O=c1c2c3nc4ccccc4nc3n(/N=C/c3cccs3)c2ncn1-c1ccccc1,.,.,-4,1,0.9,6
Cc1ccc(NC(=O)C(Cc2ccccc2)NC(=O)c2ccco2)cc1 (configuration not stated),19,-18,21,0.8,0.8,24
CCCN(CCC)c1nc(N)nc(-c2cc(Cl)ccc2OC)n1,7,-5,58*,0.4,0.8,16
O=C1CCC(=O)N1c1nc2nc(-c3ccccc3)cc(-c3ccccc3)n2n1,.,.,12,0.9,0.7,27
O=C(c1ccc2c(c1)N(Cc1ccccc1)CCS2)N1CCCCC1,12,-10,17,0.8,0.9,14
c1ccc(CN2CCN(c3nc(-c4ccccc4)nc4ccccc34)CC2)cc1,6,-4,8,0.9,0.7,29
Cc1onc(-c2ccccc2)c1-c1nc2ccccc2c(=O)o1,0,-2,51*,0.5,0.6,35
C=C(C)COc1ccc(-c2[nH]ncc2Oc2ccccc2OCC)c(O)c1,-5,6,96*,0,0,100*
O=C(Cn1cc2c(n1)CCCC2)NCCc1ccccc1,2,-2,.,.,.,.
O=C(c1ccco1)N1CCN(c2cc(=O)n(-c3ccc(Cl)cc3)c(=O)[nH]2)CC1,0,-1,2,1,0.9,8
O=C(O)CC(NC(=S)NCc1ccccc1)C(=O)O (configuration not stated),5,-7,8,0.9,0.4,62*
O=C(NCCSCc1ccco1)Nc1ccccc1,66,-66,79*,0.2,0.7,25
O=c1cc(CO)oc(CN2CCN(c3ccccc3)CC2)c1O,3,-3,-5,1.1,1.1,-12
CCCCc1nc(NCCNC(=O)c2ccco2)c(C#N)c2c1CSC(C)(C)C2,6,-5,68*,0.3,0.1,93*
CCN(CC)S(=O)(=O)c1cc(C(=O)N2CCc3ccccc32)ccc1Cl,5,-3,28,0.7,0.7,28
CC(C)(C)c1ccc(Cn2ccc(-c3ccc4c(c3)OCO4)n2)cc1,12,-10,9,0.9,0.8,16
C=CCNCc1cccn1-c1sc2c(c1C#N)CCCC2,3,-1,3,1,1.1,-6
O=C(Nc1cccnc1)c1ccc(COc2cc(Cl)ccc2Cl)o1,12,-9,74*,0.3,0.4,60*
SMILES,sEH inhibitor,sEH act,CYP2C19 inhib,CYP2C19 activ,CYP2C9 act,CYP2C9 inh
COc1ccc(-c2[nH]ncc2-c2cnn(-c3ccccc3)c2)c(O)c1,-4,3,69*,0.3,0.2,82*
CCc1c(O)nc(SC2CC(=O)N(c3ccccc3)C2=O)[nH]c1=O (configuration not stated),-20,24,29,0.7,0.3,67*
CC(C)(C)C(=O)NC(=C(Cl)Cl)P(=O)(O)O,1,-3,-11,1.1,1.1,-14
CCCCN1CNC(=S)N(c2cc(C)ccc2C)C1,-16,18,72*,0.3,0.9,9
CC1CCCC(NC(=O)COC(=O)c2ccc(S(=O)(=O)N3CCOCC3)cc2)C1C (configuration not stated),80,-80,9,0.9,0.8,23
N#Cc1ccccc1Sc1ccccc1C(=O)OCc1nnc(-c2ccccc2)o1,10,-11,69*,0.3,0.4,58*
Cn1cc(Cl)c(C(=O)OCC(=O)Nc2ccccc2)n1,-7,9,83*,0.2,0.8,22
CO/N=C(/CNC(=O)c1ccc(F)cc1)c1ccc(Cl)cc1,3,-1,86*,0.1,0.4,64*

# Screening results from PubChem BioAssay.
